Bioassay records: PubChem, National Center for Advancing Translational Sciences (NCATS)
Rows were chosen to be rich in hits. Some 7.4% of all compounds tested hit in one or more screens of this group.
ELG1 genotox: inducers of genotoxicity in HEK293T ELG1-luciferase cells. HEK293T ELG1-luciferase reporter, luminescence, 16 h. Potency, µM (titrated, usually from 46 µM), usual class: activators. AID 504466. hit rate 1.3% among 330,000; further: nearly all actives have a fitted effect of over 60% in size
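Cells (2,000/well) expressing the ELG1-luciferase fusion are dosed by pin tool and kept 16 hr at 37 °C, 5% CO2. Signal comes from ONE-Glo luciferase reagent after 30 min at room temperature.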
Rab9 prom act: activators of Rab9 promoter | Huh7 Rab9 promoter-luciferase reporter, luminescence, 24 h | Potency, µM (doses to about 9.22 µM), hits mostly activators | hit rate 2.8% among 320,000 | AID 485297; further: nearly all actives have a fitted effect of over 60% in size
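Huh7 cells stably carrying a Rab9 promoter-luciferase reporter, 1500 cells per well in OP-MEM I with 10% FBS, treated with compound 24 hours at 37C. Luciferase activity read by luminescence after 10 minutes with Amplite reagent.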
SMN2 splice enh: enhancers of SMN2 splice variant expression; HEK293 SMN2-luciferase splicing reporter, luminescence, 30-36 h; Potency, µM (series often up to 46.1 µM), usual class: activators; hit rate 2.8% among 210,000; further: nearly all actives have a fitted effect of over 55% in size
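HEK293 cells carry an SMN2 minigene-luciferase reporter in which exon 7 inclusion puts luciferase in frame. Cells were seeded at 2000 cells/well, attached for 10-12 hours, then exposed to compounds for 30-36 hours at 37C before ONE-Glo luminescence.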
KinaseGlo FLuc: counter-screen: inhibitors of Kinase-Glo firefly luciferase; Q27757; Kinase-Glo luciferase, ATP luminescence, 8 min; Potency, µM (doses to about 38.3 µM), actives largely listed as inhibitors; hit rate 0.28% among 200,000; AID 1379; further: nearly all actives have a fitted effect of over 60% in size
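Kinase-Glo luciferase light output from ATP and luciferin was measured with 10 uM ATP, within the enzyme's linear range. Buffer: 50 mM imidazole pH 7.2, 50 mM KCl, 7 mM MgCl2, 0.01% Tween 20, 0.05% BSA; luminescence read after 8 min at ambient temperature.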
FLuc modulator: inhibits or activates purified firefly luciferase, miR-21 counter-screen | P08659 | purified FLuc, Km substrates, luminescence inhibition | Potency, µM (top dose mostly 57.5 µM), hits mostly inhibitors | hit rate 6.9% among 360,000 | AID 588342; further: nearly all actives have a fitted effect of over 55% in size
Target sequence (P08659 whole entry, looked up): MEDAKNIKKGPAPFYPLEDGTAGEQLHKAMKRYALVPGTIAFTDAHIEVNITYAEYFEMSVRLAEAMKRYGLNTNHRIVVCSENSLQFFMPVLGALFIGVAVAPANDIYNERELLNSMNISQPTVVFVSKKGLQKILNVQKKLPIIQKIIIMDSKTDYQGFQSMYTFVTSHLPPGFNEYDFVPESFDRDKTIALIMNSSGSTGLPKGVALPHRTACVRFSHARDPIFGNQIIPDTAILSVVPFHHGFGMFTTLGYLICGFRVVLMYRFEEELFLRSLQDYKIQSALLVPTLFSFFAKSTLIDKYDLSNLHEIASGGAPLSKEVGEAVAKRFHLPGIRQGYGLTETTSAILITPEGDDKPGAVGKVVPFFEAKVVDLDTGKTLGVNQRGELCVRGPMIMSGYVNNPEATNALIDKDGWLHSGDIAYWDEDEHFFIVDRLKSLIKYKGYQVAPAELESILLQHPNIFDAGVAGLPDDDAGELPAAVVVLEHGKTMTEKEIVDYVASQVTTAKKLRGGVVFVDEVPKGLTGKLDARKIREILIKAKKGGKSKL
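Biochemical qHTS of compounds, final roughly 60 µM downward over six points, against 10 nM purified firefly luciferase using Km concentrations of substrates (10 uM D-luciferin, 10 uM ATP) in Tris acetate pH 7.5 buffer; luminescence output.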
NPC1 promoter act: NPC1 promoter activation. hit rate 2.4% among 320,000. Potency, µM (titrated, usually from 9.22 µM), hits mostly activators. Huh7 NPC1 promoter luciferase reporter, 24 h; further: nearly all actives have a fitted effect of over 60% in size
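Huh7 cells stably carrying NPC1 promoter–luciferase, plated in Opti-MEM with 10% FBS for 2 h, were exposed to compound in DMSO for 24 h at 37 °C; luciferase reagent was added for 10 min and luminescence read.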
Hits are given with their value; n = inactive; u = inconclusive; x = no result shown; [ ] = another dose, or the depositor's remark. The call rests on the fitted dose curve; in most records, active means well fitted curve in the direction sought with a large enough effect; inconclusive means small, poorly fitted or top-dose-only effect, or another doubt; inactive means no such curve, though single readings can be large; an effect the other way counts as inactive or inconclusive.

SMILES	ELG1 genotox	Rab9 prom act	SMN2 splice enh	KinaseGlo FLuc	FLuc modulator	NPC1 promoter act
COc1ccc(CCNC(=O)c2cnc3sc(N4CCCC4)nn3c2=O)cc1OC	x	x	x	x	n	x
COC(=O)c1ccc(N2CCC(C)CC2)c(N)c1	18.4µM	u	n	n	12µM	u
Cc1cccc(Cn2c(SCc3ccc(C(=O)NCc4ccccc4F)cc3)nc3cccnc32)c1	x	x	x	x	n	x
COCCNC(=O)c1cc(-c2ccc3c(c2)OCO3)on1	u	2.5µM	11µM	n	6.7µM	1.6µM
CN(C)S(=O)(=O)c1cccc(-c2csc(N/N=C/c3ccco3)n2)c1	n	n	x	x	u	n
COc1ccc(/C=N/NC(=O)c2ccoc2C)cc1O	u	n	u	n	u	n
COc1cccc(C(=O)/C=C/c2ccc(N3CCCCC3)c([N+](=O)[O-])c2)c1	n	n	n	n	8.5µM	n
O=C(Nc1ccc2c(c1)OCO2)C1COc2ccccc2O1 (stereo unspecified)	u	2.82µM	u	n	16.9µM	u
O=C(NCc1ccccc1Cl)c1ccc(NC(=O)N2CCSc3ncccc32)cc1	x	x	x	x	n	x
Nc1ccc2c(c1)C/C(=C/c1ccco1)C2=O	21µM	2µM	u	n	0.6µM	2.8µM
Cc1ccc2c(c1)N=C(c1ccc(F)cc1)CO2	u	3.16µM	n	u	4.26µM	3.98µM
COc1cccc(CNC(=O)CCCn2ncn3c(cc4occc43)c2=O)c1OC	x	x	n	x	n	x
Cc1ccc(NC(=O)c2csc(-c3ccccc3)c2C)cc1	u	0.32µM	n	n	0.095µM	0.11µM
Cc1cccc(N=Nc2c(O)[nH]c3ccc(Br)cc23)c1	u	n	x	x	15.1µM	u
CC(=O)c1ccc(NC(=O)c2ccn(C(=O)OCC(C)C)n2)cc1	u	u	10µM	n	19µM	4µM
O=C(Nc1cccc(-c2cnc3ccccc3n2)c1)c1ccco1	n	n	n	n	u	n
COc1ccc(N2CC(NC(=O)COc3ccccc3C)CC2=O)cc1OC (stereo unspecified)	x	x	x	x	n	x
O=C(O)c1c[nH]c2c(ccc3[nH]cc(C(=O)O)c(=O)c32)c1=O	x	x	n[9.22 µM]	n[7.66 µM]	x	x
Cc1cc(NC(=O)c2ccccc2Cl)ccc1NC(=O)c1ccccc1Cl	n	n	x	x	12µM	n
Cc1cc(NC(=O)c2cccs2)ncc1NC(=O)C(C)C	n	2.2µM	x	x	15µM	1.8µM
O=C(O)c1ccc(Nc2nc3ccccc3n3cnnc23)cc1	x	x	n	x	7.57µM	x
COc1cc(/C=N/NC(=O)Nc2ccccc2)ccc1OC(C)=O	u	u	u	n	11µM	n
O=C(Nc1ccncc1)c1ccc(F)cc1	n	n	n	n	n	n
Cc1[nH]nc(Nc2ccccc2)c1[N+](=O)[O-]	n	n	n	n	u	n
COc1ccc(C(=O)N=c2sc3cc(Cl)ccc3n2C)cc1	x	x	n	x	n	x
SMILES	ELG1 genotox	Rab9 prom act	SMN2 splice enh	KinaseGlo FLuc	FLuc modulator	NPC1 promoter act
CCS(=O)(=O)N1CCc2cc(C(=O)Nc3cccc(C)c3C)ccc21	x	x	x	x	n	x
CCN1C(=O)C2(c3ccccc31)c1c(oc3ccc(F)cc3c1=O)C(=O)N2CCCOC (stereo unspecified)	x	x	n	x	n	x
Cc1ccc(C2=NN(C(=S)Nc3ccccc3)C(c3ccco3)C2)cc1 (stereo unspecified)	u	3.16µM	12.6µM	n	7.57µM	2.82µM
COc1ccc(-c2nc(C#N)c(NCC3CCCO3)o2)cc1 (stereo unspecified)	n	n	u	n	13µM	n
O=C1C=C(Nc2ccccc2)c2ccccc2C1=O	n	n	n	n	u	n
O=C(NNc1nc2c(F)cccc2s1)c1ccc(F)cc1	n	n	n	n	n	n
CC(C)CN1CCC(=O)N(CCSc2ccccc2)CC1	u	1.58µM	x	x	23.9µM	1.58µM
CCCCC/C=C\C/C=C\C/C=C\CCCCC(=O)NC(C)C(=O)O (stereo unspecified)	x	x	n	n	x	x
Cc1c(C(=O)Nc2nc3ccccc3[nH]2)oc2ccc(Br)cc12	u	u	x	x	7.6µM	n
CCC(=O)Nc1ccc(/C(C)=N\NC(=O)c2ccc(OC)cc2)cc1	n	n	n	n	n	n
CC(C)Cc1ccc(/C=C/C(=O)NC2CC2)cc1	16.4µM	3.55µM	u	n	4.78µM	u
O=C(Nc1ccc2nc(SCC(=O)N3CCCC3)sc2c1)c1cccc(Br)c1	x	x	x	x	n	x
CSc1ccc(/C=C/C(=O)N2CCN(c3ccccn3)CC2)cc1	n	n	x	x	13µM	n
Nc1ncnc2nc(Cl)[nH]c12	x	x	n	n	x	x
COc1cc(C(=O)Nc2cccc(-c3cn4cccnc4n3)c2)cc(OC)c1OC	n	n	n	n	u	n
Cc1ccccc1Cn1ccc(-c2ccc3c(c2)OCO3)n1	n	n	n	n	15µM	u
COc1ccccc1CCNC(=O)C(=O)NCC(c1ccco1)S(=O)(=O)c1ccccc1 (stereo unspecified)	x	x	x	x	n	x
COc1cccc(Cn2cccc(NC(=O)Nc3ccc(C#N)cc3)c2=O)c1	n	n	n	n	u	n
CCOC(=O)c1ncc2[nH]c3cccc(OC(C)C)c3c2c1C	x	x	x	n	x	x
O=C(O)/C(=C\c1ccc(O)cc1)c1cccc2ccccc12	x	x	n[9.22 µM]	n[7.66 µM]	x	x
Cc1cc(Oc2ccc(=O)[nH]n2)nc(Cl)n1	u	3.2µM	x	x	15µM	1µM
COc1ccc(-c2csc(NC(=O)c3ccco3)n2)cc1	n	2.2µM	7.9µM	n	9.5µM	2.8µM
Cn1c(C(=O)NCc2ccccc2)cc2oc3ccccc3c21	n	u	32µM	n	13µM	n
O=C(O)c1ccc(Cl)cc1Cl	x	x	n	x	x	x
CC(C)(C)c1csc(N/N=C/c2ccc(O)cc2)n1	u	u	x	x	21.3µM	n
SMILES	ELG1 genotox	Rab9 prom act	SMN2 splice enh	KinaseGlo FLuc	FLuc modulator	NPC1 promoter act
COc1ccc(C(=O)/C=C/c2ccc(OC)cc2OC)c(O)c1	u	u	x	x	3.01µM	u
Cc1ccc(C2=NN(C(=O)c3ccco3)C(O)(C(F)(F)F)C2)cc1 (stereo unspecified)	n	n	x	n	19µM	n
CCOc1ccc2nc(NC(=O)CN3C(=O)NC4(CCCC4)C3=O)sc2c1	u	n	x	x	6.7µM	n
O=C(c1cccs1)c1cn(CCOc2ccc(F)cc2)c2ccccc12	x	x	n	x	n	x
OC[C@H]1NC[C@@H](O)[C@@H](O)[C@H]1O	x	x	x	n	x	x
CC(C)(C)c1ccc(/C=C/C(=O)Nc2nncs2)cc1	2.6µM	0.71µM	u	n	0.95µM	0.79µM
O=C(CCl)Nc1ccc(N=Nc2ccccc2)cc1	n	n	n	n	6µM	n
Cc1ccc2c(Sc3ccc(Cl)cc3)c(C(=O)NCCC(C)C)[nH]c2c1	x	x	x	x	n	x
CCOC(=O)N1CCC(N2C(=O)c3ccccc3C2Nc2ccc3c(c2)OCCO3)CC1 (stereo unspecified)	u	n	n	n	21µM	n
O=C(Nc1ccccc1[N+](=O)[O-])C1COc2ccccc2O1 (stereo unspecified)	u	3.5µM	x	x	9.5µM	2.8µM
CCc1nnc(NS(=O)(=O)c2ccc(Nc3ccc([N+](=O)[O-])c4nonc34)cc2)s1	n	n	n	n	15µM	n
O=C(Nc1nc(-c2ccccc2)cs1)c1cccnc1	n	n	n	n	u	n
CCCN1CCCc2cc(CN(CCCN3CCOCC3)C(=O)Nc3ccc(CC)cc3)ccc21	x	x	x	x	n	x
COc1ccc(Cn2cccc(NC(=O)Nc3ccc(F)cc3)c2=O)cc1	n	n	x	n	u	n
O=c1oc(-c2ccccc2)nc2sc3c(c12)CCC3	n	n	u	u	2.4µM	n
